Molecules are shown by their SMILES. The campaign covered roughly 63,000 compounds. About 1,100 (1.7%) were called active. No stated cut-off is given here; in the data, active means cytotoxicity above about 50%; inactive means the rest. The sample as a whole holds a higher share of actives than the screen did. Potency and affinity values are given separately.

The experiment is described as follows: cytotoxicity in HPDE-C7 cells, cell-based, fluorescence, HTS (AID 430).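 Further: cells exposed to compound for 48 hours before viability readout; 0% = vehicle and 100% = reference cytotoxic drug.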 The following applies: HPDE-C7 pancreatic duct cells viability, at 10 µM, hits give high values.
As for `CC(=O)c1cccc(NC(=O)Cc2cccs2)c1`, the cytotoxicity was -5.3% (inactive). With `C=CCOC(=O)C1=C(C)NC(SCC(=O)N(CC)CC)=C(C#N)C1c1ccco1` (configuration not stated), the cytotoxicity was 12.7% (inactive). Regarding `O=C(CSCCSCC(=O)c1ccco1)c1ccco1`, the cytotoxicity is 10.6% (inactive). On to `COc1cccc(C(=O)Nc2ccc(-c3nc4ccccc4o3)c(O)c2)c1`, for which the cytotoxicity was 15.3% (inactive). For `Cn1c(NCCCN2CCOCC2)nc2c1c(=O)n(Cc1ccc(Cl)c(Cl)c1)c(=O)n2C` the value was 44% (inactive); for `O=c1oc2cc(O)ccc2c2c1CCCC2`, 30.9% (inactive); for `Clc1ccccc1CSc1ncccn1`, -5.2% (inactive). For `O=C(O)COc1ccc(C(=O)Cc2ccc3c(c2)OCCCO3)c(O)c1` the value was -8.7% (inactive); for `Cc1c(C(=O)N(Cc2cccs2)C2CCS(=O)(=O)C2)oc2ccccc12` (configuration not stated), -22.1% (inactive); for `O=C(Oc1ccc2c(c1)OCO2)c1cc2c(s1)CCC2`, 56.8% (active). As for `CCc1ccc(-c2nc(C(N)=O)c3[nH]c(=O)n(-c4ccccc4OC)c3n2)cc1`, the cytotoxicity is 52.3% (active). The value for `COc1ccc(-n2c(Cc3cccn3C)nnc2SCC(=O)Nc2cc(Cl)ccc2OC)cc1` was -0.9% (inactive); that for `Cc1cc(C)c2nc(C(F)(F)F)nc(N3CCN(C(=O)c4ccco4)CC3)c2c1` was 3.3% (inactive); that for `Cc1cc(SCC#N)n2nc(C)c(-c3ccccc3)c2n1` was -24.7% (inactive).

Turning to `COc1ccccc1N1CCN(C(=O)c2cc3c(=O)n(C)c4ccccc4c3n2C)CC1`, the cytotoxicity is 29% (inactive). The value for `N#Cc1c(NCCCO)nc(-c2ccccc2)c2c1CCCC2` was 38.6% (inactive); that for `c1cncc(-c2nc(NCc3ccco3)c3ccccc3n2)c1` was 5.3% (inactive); that for `CC(C)CCNC(=O)c1cccc(Cl)c1` was 1.2% (inactive). For `O=C(CSc1ccc2nnc(-c3ccccc3)n2n1)N1CCN(c2ccccc2)CC1` the value was -3.5% (inactive); for `COC(=O)C1=CNC=C(C(=O)OC)C1c1ccc(C(=O)OC)cc1`, 5.1% (inactive). As for `O=C(CCCn1c(=S)[nH]c2ccccc2c1=O)N1CCOCC1`, the cytotoxicity is -24.3% (inactive). The value for `Cc1ccc(-n2c(SCC(=O)Nc3ccc4c(c3)OCO4)nnc2-c2ccoc2C)cc1` was 36.3% (inactive). With `CC(=O)N1CCN(Cc2cc(=O)n3cc(Cl)c(C)c(Cl)c3n2)CC1`, the cytotoxicity was -7.9% (inactive). The value for `CCCCN(Cc1ccccc1)C(=O)C1CCCN(S(=O)(=O)c2cnc[nH]2)C1` (configuration not stated) was 6% (inactive); that for `CC(C)c1nc2sc3c(SCC(=O)NCc4ccco4)ncnc3c2c2c1CCC2` was 5.7% (inactive).

Take `COc1cccc(C2=NOC(C(=O)NC(C)(C)C)C2)c1` (configuration not stated): the cytotoxicity was -11.2% (inactive). For `COc1ccc(C2=CC(c3c(C)nn(-c4ccccc4)c3Cl)n3nnnc3N2)cc1OC` (configuration not stated), the cytotoxicity is 72.4% (active).

Consider `CCCSc1nnc2n(C)c(=O)c3c4c(sc3n12)CCC4`, for which the cytotoxicity is 4.3% (inactive). For `COc1cccc2sc(Nc3nc(-c4ccccn4)cs3)nc12` the value was 65.7% (active); for `O=C(CCS(=O)(=O)c1cccc2nsnc12)N1CCN(C(=O)c2ccco2)CC1`, -15.9% (inactive).

As for `CC(C)(C)NC(=O)CSc1nnc(-c2ccco2)n1Cc1ccco1`, the cytotoxicity was -15.8% (inactive).

Consider `Cc1cccc(NC(=O)C2CCCN(S(=O)(=O)c3cccc4cccnc34)C2)c1` (configuration not stated), for which the cytotoxicity was -12.3% (inactive). `Nc1nnnn1/N=C/C=C/c1ccccc1`: the cytotoxicity is -7.1% (inactive). With `Cc1cc2c(c(=O)n1CCN(C)C)C(c1ccc(Cl)cc1)C(C#N)=C(N)O2` (configuration not stated), the cytotoxicity is -13.8% (inactive). For `N#CCSc1nc2cc(C(=O)N3CCCC3)ccc2c(=O)n1Cc1ccccc1` the value was -0.6% (inactive); for `O=C(CCCSc1nc2ccccc2s1)NCc1ccco1`, -2.9% (inactive).

Turning to `COc1cccc(-c2nnc(NC(=O)c3ccc(S(=O)(=O)N(CC(C)C)CC(C)C)cc3)o2)c1`, the cytotoxicity is 51.2% (active).

The values above are taken from PubChem BioAssay AID430 (Sanford-Burnham Center for Chemical Genomics, 2006).
